sEH inhibitor: inhibitors of human soluble epoxide hydrolase. 91,000 compounds, 0.34% hits. P34913. recombinant human sEH enzymatic activity assay. inhibition, % at 2 µM. AID 707; in the data active = inhibition above about 80%
Target sequence (P34913 whole entry, looked up): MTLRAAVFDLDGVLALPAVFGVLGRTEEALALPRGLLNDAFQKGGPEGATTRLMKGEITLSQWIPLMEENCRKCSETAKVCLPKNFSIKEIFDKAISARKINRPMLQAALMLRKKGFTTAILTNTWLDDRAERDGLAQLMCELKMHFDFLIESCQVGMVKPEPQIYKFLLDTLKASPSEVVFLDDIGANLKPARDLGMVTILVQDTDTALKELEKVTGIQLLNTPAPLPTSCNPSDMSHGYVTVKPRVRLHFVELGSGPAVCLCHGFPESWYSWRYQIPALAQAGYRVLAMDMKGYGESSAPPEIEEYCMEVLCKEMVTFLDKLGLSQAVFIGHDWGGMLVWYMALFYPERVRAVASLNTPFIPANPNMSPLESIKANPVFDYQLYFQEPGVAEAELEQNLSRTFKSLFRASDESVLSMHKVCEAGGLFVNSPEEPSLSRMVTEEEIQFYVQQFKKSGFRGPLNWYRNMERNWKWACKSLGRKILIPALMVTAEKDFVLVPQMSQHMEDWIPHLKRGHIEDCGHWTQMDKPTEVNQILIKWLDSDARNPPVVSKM
PostGolgi ctrl: yeast control strain growth, post-Golgi counter-screen. efflux-deficient yeast background strain, growth absorbance A615, 16 h. 98,000 compounds, 5% hits. inhibition, % at 10 µM
PostGolgi yeast: growth inhibition of a yeast mutant, post-Golgi transport screen; post-Golgi transport phenotypic cell assay; inhibition, % at 10 µM; 98,000 compounds, 0.9% hits; AID 739;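 also: yeast cells grown in 1536-well plates; yeast grown about 18 h at 30C before absorbance read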
Cav3 T inh: inhibitors of human Cav3.2 T-type calcium channel | O95180 | Cav3.2-expressing cells, Fluo-4 calcium fluorescence FDSS; stronger effect = lower value | B-score at 10 µM | 100,000 compounds, 4% hits | AID 449739;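 active = single-dose well whose peak fluorescence ratio is a statistical outlier from its plate by either plate-standardised score or position-corrected B-score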
sEH act: soluble epoxide hydrolase (human) activation | P34913 | purified human sEH enzymatic activity, activator screen | activation, % at 2 µM | 91,000 compounds, 0.04% hits | AID 717; in the data active = activation above about 37%
Hits are given with their value; – = inactive; · = no result shown. Shown are actives, neighbours in structure and some others; about 7.8% of the full set was active somewhere. Rule as the data show it, unless noted: active = inhibition above about 30%; inactive = the rest.

SMILES	sEH inhibitor	PostGolgi ctrl	PostGolgi yeast	Cav3 T inh	sEH act
O=C(CSc1nc2ccccc2[nH]1)Nc1ccc2c(c1)OCCO2	–	–	–	-3.9	–
C=CCCCCCCCCC(=O)NNC1=CC(=O)CC(C)(C)C1	–	–	–	–	–
Cc1nnc(N2C(=O)C(O)=C(C(=O)c3ccco3)C2c2ccc(F)cc2)s1 (centres undefined)	–	–	–	–	–
COCCNC(=O)CN(C(=O)Cn1nnc2ccccc21)c1ccc(C)c(F)c1	–	·	·	–	–
O=C(CCC(=O)OCC(=O)c1ccc(-c2ccccc2)cc1)Nc1cccc2cccnc12	–	–	–	–	–
COc1ccc(-c2[nH]ncc2/C=N\NS(=O)(=O)c2ccc(Cl)cc2)cc1	–	30.6	–	–	–
CC(=O)N1c2ccccc2C(C)CC12CCCCC2 (centres undefined)	–	–	–	–	–
CCOC(=O)N1CCC(N(CCOC)C(=O)Nc2ccc(Cl)c(Cl)c2)CC1	·	64	–	–	·
Cc1ccc(C)c(N(CC(=O)NC2CCCC2)C(=O)c2oc(C(C)(C)C)cc2C)c1	–	–	–	-4.8	–
FC(F)(F)c1ccc(CN2C[C@@H]3C(c4ccc(Cl)nc4)C4(c5ccccc5)CC3(C4)[C@H]2c2ccccc2)cc1 (some centres undefined)	·	·	·	–	·
CC1CCN(C(=O)CSc2nnc(CNc3ccc(F)cc3)n2Cc2ccco2)CC1	–	–	–	–	–
COc1nc(OC)nc(N2CCC(C(=O)NCc3ccco3)CC2)n1	·	–	–	–	·
CCSc1nc2c(c(=O)n1Cc1ccccc1)SC(C)C2 (centres undefined)	–	33	–	–	–
O=C(CCc1ccccc1)NC(=S)Nc1cc(C(F)(F)F)ccc1N1CCOCC1	–	–	–	-5.7	–
O=CNc1ccc(S(=O)(=O)NCc2ccccc2)cc1	–	–	–	–	39.2
COc1ccc(-n2c(SC(CN3CCCCC3)CN3CCCC3=O)nc3ccccc3c2=O)cc1 (centres undefined)	–	30.6	–	–	–
COc1ccc(S(=O)(=O)N(C)CC(=O)Nc2ccc(C(F)(F)F)cc2)cc1Cl	–	–	–	–	–
O=C(c1sc2ccccc2c1Cl)N(Cc1ccccc1)C1CCS(=O)(=O)C1 (centres undefined)	–	–	–	–	–
O=C(CCS(=O)(=O)Cc1ccccc1)NCC1CCCO1 (centres undefined)	–	34	–	–	–
CCc1ccc(CNC(=O)C(=O)NCCc2ccc(OC)c(OC)c2)cc1	–	·	·	-5.31	–
O=C(Nc1cccc(Cl)c1)N1CCN(c2ncccn2)CC1	–	–	–	–	–
O=C(NC1CC1)C1=C[C@@H](c2c[nH]c3ccccc23)C[C@@H](OCCCCO)O1	·	·	·	–	·
O=C(OC(C(=O)NC1CCCC1)c1ccncc1)C1=Cc2ccccc2OC1 (centres undefined)	–	–	–	–	–
Cn1c(C(=O)NCCc2c[nH]c3ccccc23)cc2sccc21	–	–	–	-5.3	–
N#Cc1cc(C#N)c(N2CCN(c3cccc(Cl)n3)CC2)nc1N	–	58	–	–	–
SMILES	sEH inhibitor	PostGolgi ctrl	PostGolgi yeast	Cav3 T inh	sEH act
Cc1cc(NC(=O)CSc2ccc(-c3nc4cc(C)c(C)cc4[nH]3)cn2)no1	–	–	–	–	–
CC(=O)N1c2ccccc2C(C)(c2ccccc2)CC1(C)C (centres undefined)	–	–	–	-4.99	–
Cc1ccc(-n2nc(C(=O)N3CCOCC3)cc2-c2ccc(Cl)cc2)cc1	–	41	–	–	–
CCC(CO)n1cnnc1-c1ccncc1 (centres undefined)	–	–	–	–	–
COc1ccc2c(c1)c(=O)c(C(=O)c1ccccc1)cn2Cc1ccc(C)cc1	·	·	·	-5.5	·
COc1ccccc1-c1nnc2sc(-c3cnccn3)nn12	–	–	–	–	–
CC12CCC(C(=O)N(Cc3ccccc3)Cc3ccccc3)(OC1=O)C2(C)C (centres undefined)	–	38	–	–	–
O=C(N/N=C/C=C/c1ccccc1)c1cc2c(ccc3ccccc32)o1	–	–	–	–	–
Cc1nnc(N/N=C/c2cc([N+](=O)[O-])c(N3CCC(C)CC3)cc2N2CCC(C)CC2)n1N	–	–	–	-6.7	–
Cc1cc(C)c(S(C)(=O)=O)c(Oc2cccc(Cl)c2)n1	·	–	32	·	·
O=C(CN(Cc1ccco1)C(=O)CNS(=O)(=O)c1ccc(Cl)cc1)NC1CCCCC1	–	–	–	-4.8	–
Cc1c(N2C(=O)c3ccc(Br)cc3C2=O)c(=O)n(-c2ccccc2)n1C	–	–	–	-4.4	–
O=C(NC1CCCC1)C1C2C=CC(C2)C1C(=O)N1CCOCC1 (centres undefined)	–	–	–	–	–
Cc1cccc(NC(=S)NC(NC(=O)c2ccco2)C(Cl)(Cl)Cl)c1 (centres undefined)	–	–	–	-6.1	–
O=C(CN1CCN(Cc2ccc(F)cc2Cl)C1=O)NCCc1ccc(Cl)cc1	–	36.6	–	–	–
Cc1scc(C(=O)NNC(=S)NCC2CCCO2)c1C (centres undefined)	–	–	–	–	–
COc1ccc(C2/C=C\CN(C(=O)c3ccc(C)cc3)[C@H](Cc3ccccc3)C(=O)N2Cc2ccc(F)cc2)cc1 (some centres undefined)	·	·	·	–	·
